Compounds without any hit were thinned out: in the full panel of roughly 83,000, 20% have a hit.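 Activity criterion: percent growth below 10, measured after cells in 96-well plates were exposed to a single compound concentration for 48 hours.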 Activity calls are given as the source filed them.

In this assay the test system is MDA-MB-468 breast. As to the kind of experiment: NCI-60 one-dose screen, 48 h (100 = growth as untreated, 0 = no growth, -100 = all killed). To be noted: 10 µM unless noted.
With `CCC(=O)Oc1c(C)cc(O)c2ccccc12`, the growth is 5.03% (active).
On to `COC1CC(OC(=O)c2ccc([N+](=O)[O-])cc2)C(COC(=O)c2ccc([N+](=O)[O-])cc2)O1` (stereo not given), for which the growth is 93.6% (inactive).
As for `O=C(O)CCCn1c(SCc2c(Cl)cccc2Cl)nc2ccsc2c1=O`, the figure is -4.76% (active).
Under `CCOC(=O)/C(C#N)=C(\C)CCc1ccccc1` stands 76.5% (inactive); under `COc1ccc2oc(=O)cc(-c3nc4ccc(N)cc4[nH]3)c2c1`, 83.9% (inactive).
As for `CC(C)CC(NC(=O)OCC1c2ccccc2-c2ccccc21)C(=O)O` (stereo not given), the figure is 103% (inactive); as for `CN(C)C/C=C/C(=O)Nc1cc2c(Nc3ccc(F)c(Cl)c3F)ncnc2cc1OCCOC(F)F`, -40.8% (active).
As for `c1ccc(Nc2ncc3c(n2)-c2cccn2CC3)cc1`, the growth was 4.29% (active).
As to `CCN(CC)c1ccc2cc(C(Nc3ccc(Cl)cc3)c3nnnn3C(C)(C)C)c(=O)oc2c1` (stereo not given), the growth is 109% (inactive).
On to `Cc1cc(Nc2nc(-c3ccncc3)nc3ccccc23)n[nH]1`, for which the growth is 84.2% (inactive).
Under `COc1ccc(C(O)c2cc3c(N)c(C(=O)Nc4cccc(Br)c4C)sc3nc2C)cc1` (stereo not given) stands 7.52% (active); under `Cc1ccc(NC(=O)NC2CCCCC2)cc1`, 93.5% (inactive).
Take `O=C(O)C(CCc1ccccc1)NCc1ccccc1` (stereo not given): the growth is 108% (inactive).
For the molecule `CCOC(=O)c1ccc(N(C=O)CCC(=O)CCl)cc1`, the growth was 40.3% (inactive).
`CCOc1ccc(-c2cc(C3(S(=O)(=O)c4ccc(C)cc4)CC=CC3)on2)cc1`: the growth is 72% (inactive).
As for `FC(F)(F)c1nc2c(NCc3ccc(-c4ccccc4)cc3)cccc2[nH]1`, the growth is 70.2% (inactive).
As for `C=C(C)[C@@H]1CC[C@]2(C)[C@H](CC[C@@H]3[C@H]4[C@H]5OC[C@@]4(CCC5(C)C)CC[C@]32C)[C@@]1(C)CCCN`, the growth was -68.2% (active).
With `COc1ccc(-c2cc(/C=C3\C(=O)Nc4ccc(Cl)cc43)[nH]n2)cc1OC`, the growth is 108% (inactive).
As for `CN(C)CCCOc1ccc(OCCCN(C)C)c2c1C(=O)c1ccccc1C2=O`, the figure is -33.7% (active).
`CC(=O)Nc1ccc2c(c1)/C(=C\C=C/c1ccc([N+](C)(C)C)cc1)c1ccccc1-2`: the growth was 21.5% (inactive).
As for `CC(C)c1ccc(Nc2ccc3c(OCCCN4CCN(C)CC4)cccc3n2)cc1`, the figure is 66% (inactive).
Take `COc1cc(/C=C/C(=O)c2cc(OC)c(OC)c(OC)c2)ccc1OCc1ccc(F)cc1`: the growth is 17.8% (inactive).
For the molecule `COc1cccc(-c2[nH]c(=S)ncc2C(=O)c2ccccc2)c1`, the growth was 59.4% (inactive).
As for `O=CN(SSN(C=O)C1CCCCC1)C1CCCCC1`, the growth was 108% (inactive).
As for `CC(=O)OC[C@]12CC[C@@H](C(=O)CBr)[C@@H]1[C@H]1CC[C@@H]3[C@@]4(C)CC[C@H](OC(C)=O)C(C)(C)[C@@H]4CC[C@@]3(C)[C@]1(C)CC2`, the figure is 108% (inactive); as for `COc1ccc(/C=N/N=C(/c2ccccc2)c2ccc3nc(-c4ccc(Cl)cc4)[nH]c3c2)cc1`, 70% (inactive); as for `CNC(=S)N/N=C/CSC/C=N/NC(=S)NC`, 66.8% (inactive).
`COc1ccc(Cl)cc1NC(=O)c1cc2c(n1C)-c1nc(NC(=O)C(C)C)sc1CC2`: the growth is 88.5% (inactive).
In the case of `C=CC(=O)Nc1cccc(Oc2nc(Nc3ccc(N4CCN(C)CC4)cc3)nc3ccsc23)c1`, the growth was -69.1% (active).
Take `Cc1cc(N)ccc1-c1ccc(N)cc1C`: the growth was 97.5% (inactive).
`COc1cc2ncnc(Nc3ccc(S(=O)(=O)Nc4cc(C)on4)cc3)c2cc1OCCCN1CCN(c2ccc([N+](=O)[O-])cc2)CC1`: the growth is 115% (inactive).
For `CCCCn1c(=O)[nH]c(N)c([C@@H]2c3c([nH]c(=O)n(CCCC)c3=O)Oc3ccc4ccccc4c32)c1=O`, the growth was 113% (inactive).
Regarding `COc1cc(NC(N)=NCC(C)(C)COc2ccc(C(F)(F)F)cc2)cnc1C#N`, the growth was 19.6% (inactive).
As for `O=C(O)c1ccc(-n2cc(/C=N/Nc3ccc(Cl)cc3Cl)c(-c3ccccc3)n2)cc1`, the figure is 79.7% (inactive).
Consider `CCCCn1c(C)nc2cc(Nc3nc(N4CCCCC4)nc4nc[nH]c34)ccc21`, for which the growth was 36.1% (inactive).
Consider `Oc1ccc(/C=N\Nc2ccccn2)c(O)c1`, for which the growth was 9.5% (active).
Take `COc1ccc(CCl)c(C)c1OC`: the growth is 109% (inactive).
Under `NNC(=O)Oc1c(Cl)cc(Cl)cc1[N+](=O)[O-]` stands 112% (inactive); under `CCCCCCC/C=N/NC(=O)c1ccc(-n2cc(-c3ccccc3)nn2)cc1`, 82.6% (inactive); under `CC(C)/C=N/NC(N)=S`, 19.3% (inactive).

Source of the values: PubChem BioAssay (NCI).
